{"source": "PubChem BioAssay AID624133", "about": "(Broad Institute, 2012)", "note": "About 1,300 (81%) of roughly 1,600 compounds were called active. The rule behind the calls is not given here. The set was probably picked from earlier hits. A selection follows. Potency and affinity values are given separately.", "data": [{"test": "non-specific 3'UTR reporter inhibition in Clone20-Shn3RL – cell-based, Renilla luciferase, cherry-picked, counter-screen for Shn3 inhibitor project, dose response (AID 624133);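 note: 0% = neutral control wells and -100% = positive control wells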", "conditions": "Clone20-Shn3RL cells, Renilla luciferase luminescence, 24 h; at 35 µM (top of the series) unless noted", "units": {"activity change, negative = inhibition": "%"}, "values": [{"smiles": "O=C(c1n[nH]c(=O)c2ccccc12)N1CCN(C2c3ccccc3-c3ccccc32)CC1", "activity change, negative = inhibition": -59.1}, {"smiles": "CCOc1ccc(NS(=O)(=O)c2cc(C(=O)NCCN3CCOCC3)ccc2C)cc1", "activity change, negative = inhibition": 360}, {"smiles": "Cc1ccc(NC(=O)NCCCN2CCOCC2)cc1", "activity change, negative = inhibition": -95.8}, {"smiles": "O=C(Cc1ccccc1)NCCS(=O)c1ccc(Cl)cc1", "note": "(stereo not given)", "activity change, negative = inhibition": 58.3}, {"smiles": "CC(C)(CNC(=O)c1ccc(Cl)c(S(=O)(=O)N2CCc3ccccc3C2)c1)N1CCOCC1", "activity change, negative = inhibition": -44.4}, {"smiles": "CCN(CC)S(=O)(=O)c1ccc(N2CCOCC2)c(NC(=O)c2nn(C(C)C)c(=O)c3ccccc23)c1", "activity change, negative = inhibition": -4.17}, {"smiles": "Cc1ccc(OC(=O)CCC(=O)Oc2ccc(C)cc2C)c(C)c1", "activity change, negative = inhibition": 70.8}, {"smiles": "CC(C)C[C@@H](CO)N(Cc1ccccc1)S(=O)(=O)N(Cc1ccccc1)[C@H](CO)CC(C)C", "activity change, negative = inhibition": -80}, {"smiles": "O=C(Nc1ccccc1)Nc1cc(OCC(F)(F)F)cc(OCC(F)(F)F)c1", "activity change, negative = inhibition": 0}, {"smiles": "O=C(NCCCn1ccnc1)C(=O)NCC1OCCCN1S(=O)(=O)c1ccccc1", "note": "(stereo not given)", "activity change, negative = inhibition": 8.33}, {"smiles": "Cc1ccc(S(=O)(=O)NCc2ccncc2)cc1C", "activity change, negative = inhibition": 25}, {"smiles": "Cc1cc(S(=O)(=O)NCc2ccncc2)c(C)cc1Br", "activity change, negative = inhibition": 275}, {"smiles": "CC(=O)N1CCOc2cc(S(=O)(=O)NCc3ccc(F)cc3)c(C)cc21", "activity change, negative = inhibition": 179}, {"smiles": "COCc1nn2c(N)c(C#N)cnc2c1-c1ccccc1", "activity change, negative = inhibition": 16.7}, {"smiles": "CC(=O)OCC(=O)[C@@]1(O)CC[C@H]2[C@@H]3CCC4=CC(=O)CC[C@]4(C)[C@H]3C(=O)C[C@@]21C", "activity change, negative = inhibition": 12.2}, {"smiles": "CC(NNC(=S)N1CCN(c2ccccn2)CC1)c1nccc2ccccc12", "note": "(stereo not given)", "activity change, negative = inhibition": 300}, {"smiles": "Cc1c(C)c2ccc(OCC(=O)Nc3ccccn3)c(C)c2oc1=O", "activity change, negative = inhibition": 107}, {"smiles": "Cc1ccc(S(=O)(=O)NCCc2cc3ccc(C)cc3[nH]c2=O)cc1", "activity change, negative = inhibition": 33.6}, {"smiles": "Cc1cc(C(=O)COC(=O)c2ccccc2O)c(C)n1Cc1cccs1", "activity change, negative = inhibition": -4.54}, {"smiles": "CN=C1c2cc3cc(OC)ccc3n2CCN1Cc1ccccc1", "activity change, negative = inhibition": 64.3}, {"smiles": "COc1ccc(OC)c(NC(=O)CN(Cc2ccc(F)cc2)C2CCCCC2)c1", "activity change, negative = inhibition": -40}, {"smiles": "CC(C)(C)c1nc(NCCN2CCOCC2)c2nnn(Cc3ccccc3Cl)c2n1", "activity change, negative = inhibition": -45.5}, {"smiles": "CCC(C)[C@H]1CNC(=S)N1CCc1cc(C(F)(F)F)cc(C(F)(F)F)c1", "note": "(stereo not given in full)", "activity change, negative = inhibition": 177}, {"smiles": "CCN(CC)C(=O)C1CCCN(c2ccc([N+](=O)[O-])cc2[N+](=O)[O-])C1", "note": "(stereo not given)", "activity change, negative = inhibition": 58.3}, {"smiles": "C[C@]12CC[C@H](O)CC1=CCC1C2CC[C@@]2(C)C1CCC21OCCO1", "note": "(stereo not given in full)", "activity change, negative = inhibition": 16.7}, {"smiles": "Cc1cc(-n2c(C)cc(C(=O)CSc3nncn3C)c2C)no1", "activity change, negative = inhibition": -18.2}, {"smiles": "CCOc1ccc2nc(SC3CC(=O)N(c4ccc(C)cc4)C3=O)sc2c1", "note": "(stereo not given)", "activity change, negative = inhibition": 30}, {"smiles": "Cc1ccc(CNC(=O)c2ccc3c(=O)c(O)c(-c4ccc(C)cc4)[nH]c3c2)cc1", "activity change, negative = inhibition": -14.3}, {"smiles": "CCc1c(O)nc(SCC(=O)Nc2ccccc2)n(-c2ccccc2)c1=O", "activity change, negative = inhibition": 80}, {"smiles": "CN(C(=O)CSc1nc(-c2cccs2)nc2ccccc12)C1CCS(=O)(=O)C1", "note": "(stereo not given)", "activity change, negative = inhibition": -119}, {"smiles": "CCN(CC)Cc1c(O)ccc2c1O/C(=C\\C=C\\c1ccccc1)C2=O", "activity change, negative = inhibition": 60}, {"smiles": "O=C(NCCc1ccccc1)c1ccc2c(c1)OCCO2", "activity change, negative = inhibition": -2.38}, {"smiles": "COc1ccc2c(c1OC)C(=O)N1c3ccccc3C(=O)N(c3ccccc3F)C21", "note": "(stereo not given)", "activity change, negative = inhibition": 87.5}, {"smiles": "CSc1nnc(-c2ccco2)n1-c1ccccc1", "activity change, negative = inhibition": 31.8}, {"smiles": "CC(C)N1CCN(c2ccc(OCC3COC(Cn4cncn4)(c4ccc(Cl)cc4Cl)O3)cc2)CC1", "note": "(stereo not given)", "activity change, negative = inhibition": 0}, {"smiles": "COc1c(CC=C(C)C)cc(C2CC(=O)c3c(O)cc(O)cc3O2)cc1CC=C(C)C", "note": "(stereo not given)", "activity change, negative = inhibition": 50}, {"smiles": "Nc1nc(N)c2cc(S(=O)(=O)c3ccc4ccccc4c3)ccc2n1", "activity change, negative = inhibition": 16.7}, {"smiles": "C[C@@H]1CN([C@H](C)CO)C(=O)CCCn2nncc2CO[C@H]1CN(C)S(=O)(=O)c1ccc2c(c1)OCCCO2", "activity change, negative = inhibition": -47.9}, {"smiles": "O=C(NCCNC(=O)Oc1cccc2ccccc12)Oc1cccc2ccccc12", "activity change, negative = inhibition": 41.7}, {"smiles": "COc1cc(OC)c(OC)cc1CCC(C)NCCC(c1ccccc1)c1ccccc1", "note": "(stereo not given)", "activity change, negative = inhibition": -33.3}, {"smiles": "Cc1ccc(C)c(N2CCN(S(=O)(=O)c3ccc4[nH]c(=O)ccc4c3)CC2)c1", "activity change, negative = inhibition": 4.54}, {"smiles": "CC1(Cc2ccc(OC(F)(F)F)cc2)C(=O)Nc2c(Cl)ccc(Cl)c21", "note": "(stereo not given)", "activity change, negative = inhibition": 30}, {"smiles": "Cc1csc(=O)n1CC(=O)OCC(=O)c1c(N)n(C)c(=O)n(C)c1=O", "activity change, negative = inhibition": 10}, {"smiles": "COc1ccc(CC(=O)Nc2ccncc2Cl)cc1", "activity change, negative = inhibition": -54.2}, {"smiles": "O=[N+]([O-])c1cccc(S(=O)(=O)NCc2ccncc2)c1", "activity change, negative = inhibition": 14.3}, {"smiles": "NS(=O)(=O)c1ccc(CNC(=S)NC(=O)c2ccco2)cc1", "activity change, negative = inhibition": 40.3}, {"smiles": "Cc1ccc(-c2nc(-c3ccccn3)no2)cc1", "activity change, negative = inhibition": -90.9}, {"smiles": "c1ccc(-c2noc(-c3ccc4ccccc4c3)n2)nc1", "activity change, negative = inhibition": -2.38}, {"smiles": "CCOC(=O)c1c(NC(=O)c2nn(CC)cc2Br)sc(C)c1C", "activity change, negative = inhibition": 16.7}, {"smiles": "CN(C)c1ccc(/C=C/c2ccc3ccccc3n2)cc1", "activity change, negative = inhibition": 117}]}]}
